Only some compounds are listed: those with a hit (about 21% of all), similar ones and a draw of the others.
Pf growth 96h – P. falciparum growth inhibition at 96 hour, primary screen for plastid delayed-death inhibitors. Potency, µM (highest dose often 28.7 µM), for inactives: at the top dose activity change, negative = inhibition, actives largely listed as inhibitors. actives 6.9% (n = 320,000). P. falciparum luciferase reporter growth, 96 h. AID 504834; active = well fitted inhibition curve with a large enough effect; inconclusive = small, poorly fitted or top-dose-only effect, or another doubt; inactive = no such curve, though single readings can be large or run the other way; also: potency is read from the fitted curve at half-maximal effect; % is scaled to controls: 0 for no effect and ±100 for the full control effect
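Luminescence readout: decreased luciferase signal marks inhibited growth of reporter-expressing P. falciparum in infected red cells (2% hematocrit, 0.05% parasitemia final), exposed to compound two generations (96 h, 37 C, 5% CO2).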
NS1 inh – blocks influenza NS1 protein function | Potency, µM (highest dose often 46.1 µM), inactives show at the top dose activity, positive = more growth | actives 0.4% (n = 270,000); also: potency is read from the fitted curve at half-maximal effect; actives are rising curves; nearly all actives have a fitted effect of over 50% in size
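Compounds were scored for reversing the slow growth caused by influenza A NS1 in S. cerevisiae, measured by optical density at 600 nm. Assay medium contained 2% galactose at pH 6.0; NS1-free yeast of the same strain were the positive control.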
Shiga toxin inh – Shiga toxin inhibition; inhibition, % at 38.7 µM; Vero cells, Shiga toxin protein synthesis inhibition reporter; actives 9.2% (n = 290,000); in the data active = inhibition mostly above about 28%, no sharp cut-off; inactive = mostly below about 43%; also: 0% is about no effect
SARS PLpro yeast – inhibitors of SARS-CoV papain-like protease in yeast; actives 0.19% (n = 330,000); Potency, µM (top dose mostly 32.9 µM), without a hit: at the top dose activity, positive = growth rescue, usual class: activators; S. cerevisiae expressing SARS-CoV PLpro, growth rescue; also: potency is read from the fitted curve at half-maximal effect; 0% is about no effect; nearly all actives have a fitted effect of over 55% in size
Pf growth 48h – P. falciparum growth inhibition at 48 hours (one generation). P. falciparum luciferase growth in erythrocytes, 48 h. Potency, µM (titrated, usually from 28.7 µM), inactives show at the top dose activity change, negative = inhibition, actives largely listed as inhibitors. actives 5.9% (n = 310,000). AID 504832; active = well fitted inhibition curve with a large enough effect; inconclusive = small, poorly fitted or top-dose-only effect, or another doubt; inactive = no such curve, though single readings can be large or run the other way; also: potency is read from the fitted curve at half-maximal effect; % is scaled to controls: 0 for no effect and ±100 for the full control effect
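Parasite viability was followed by luminescence of a genomically integrated firefly luciferase. Cultures held 0.1% parasitemia at 2% hematocrit (final), incubated under 5% CO2 at 37 C.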
CHX counter – affects cycloheximide protein synthesis inhibition readout, counter-screen. max response, %. cell reporter, cycloheximide protein synthesis inhibition counterscreen. actives 12% (n = 300,000); in the data active = max response mostly above about 13%, no sharp cut-off; inactive = mostly below about 14%; also: read at 38.3 µM for the half of the compounds with a filed dose; 0% is about no effect
An asterisk follows results filed as active; i = inactive; ? = inconclusive; . = not tested or not shown; [ ] = dose if it differs, or a comment. Unless noted, calls follow the shape of the full dose curve.

SMILES	Pf growth 96h	NS1 inh	Shiga toxin inh	SARS PLpro yeast	Pf growth 48h	CHX counter
COc1cc(-c2nc(CN(C)Cc3nnc(C)o3)c(C)o2)ccc1F	?	0%	-7	1%	8%	1
Cc1c(C(=O)N2CCc3ccccc3C2)oc2ccc(Br)cc12	1%	.	.	-24%	?	.
O=C(CSc1nc2ccccc2c2ccccc12)c1ccccc1	.	-3%	.	.	.	.
CC(C)(C)c1ccc(-c2noc(C(=O)NN)n2)cc1	2%	3%	20	0%	-8%	2
Cc1cc(C(=O)CSc2nnc(-c3ccncc3)n2-c2ccccc2)c(C)n1C	17µM*	13%	-14	-3%	15µM*	-1
CCOC(=O)C1=C(CSc2nc(C)ccc2C#N)OC(N)=C(C#N)C1c1cccc(OC)c1OC (stereo not given)	6.6µM*	-146%	9	-21%	55%	13
CCOC(=O)c1ccccc1NC(=O)c1cc2sccc2n1C	?	-10%	-6	-2%	-12%	-1
O=C(Nc1nc(-c2nc3ccccc3s2)cs1)C1COc2ccccc2O1 (stereo not given)	139%	-83%	68*	1%	94%	23*
COc1cc(C(=O)OCC(=O)Nc2cc(-c3cc(C)c(C)cc3C)nn2-c2ccccc2)cc(OC)c1OC	?	4%	-12	2%	-25%	-3
Nc1nonc1-n1nnc(C(=O)N/N=C/c2cccc(Cl)c2)c1-c1ccc2c(c1)OCO2	0.033µM*	17%	-1	0%	0.074µM*	-1
COC(=O)C1=C(C)NC(C)=C(C(=O)OCCCN2CCC(c3ccccc3)(c3ccccc3)CC2)C1c1cccc([N+](=O)[O-])c1 (stereo not given)	15µM*	.	.	.	1.5µM*	.
COc1cc(/C=C(/C#N)c2ccc(C)cc2)ccc1Oc1ccc([N+](=O)[O-])cn1	5%	11%	-4	4%	?	1
CCOC(=O)c1c(C)sc2c1N(C(C)=O)c1cc(Cl)ccc1S2	?	-11%	-28	-10%	4%	-6
O=C(CCc1ccccc1)Nc1ccccc1F	296%	-5%	74*	1%	.	30*
CCOc1ccc(NC(=O)Nc2cnccn2)cc1	-1%	.	59	0%	36%	16*
COCCN(C(=S)Nc1ccccc1OC)C(C)c1cccs1 (stereo not given)	-24%	-2%	-9	-23%	6%	-3
N#CCc1nc2ccc(S(=O)(=O)N3CCOCC3)cc2s1	13µM*	16%	-2	1%	15µM*	1
N=c1oc2ccccc2cc1-c1nc(-c2ccc(Cl)cc2)cs1	39%	10%	8	7%	3%	-1
COc1cc(C#N)ccc1OCC(=O)NCc1cccs1	22%	6%	53	0%	134%	15*
CC(C)OC(=O)c1cc(NC(=O)c2nn(C)cc2Br)cc(C(=O)OC(C)C)c1	-12%	-8%	-13	3%	-22%	1
Cc1ccc2cc3cc(C(=O)N4CCN(Cc5ccccc5)CC4)sc3nc2c1	16%	-3%	-14	-5%	.	-1
C/C(=N\NC(=O)CC#N)c1cc2ccccc2oc1=O	?	?	29*	3%	0%	16*
Cc1occc1C(=O)N/N=C/c1cccnc1	24%	4%	75*	-11%	50%	25*
Clc1c(CSc2nc3ccccc3o2)nc2ccccn12	.	-127%	54	-10%	100%	33*
CCN1CCN(Cc2nnc(-c3ccccc3)o2)CC1	56%	-1%	-5	-1%	45%	-2
SMILES	Pf growth 96h	NS1 inh	Shiga toxin inh	SARS PLpro yeast	Pf growth 48h	CHX counter
O=C(CCNC(=O)c1ccc(Cl)cc1)Nc1ccc(S(=O)(=O)N2CCCCC2)cc1	2%	.	.	4%	1%	.
COc1cc(/C=C2/C(=O)NC(=O)N(c3ccc(C)cc3)C2=O)cc(OC)c1OC	3%	4%	67*	2%	2%	27*
CCOc1ccc(N(CC(=O)N2CCCCC2)S(=O)(=O)c2ccc(Cl)cc2)cc1	-16%	-63%	21	-22%	?	-7
COc1ccc(-c2cc(C(=O)c3c(N)n(C)c(=O)n(C)c3=O)c3ccccc3n2)cc1	-91%	-6%	4	-2%	?	18*
CCOC(=O)Cn1c(=O)c2c(nc(N3CCCCC3)n2Cc2ccccc2)n(C)c1=O	?	-26%	12	12%	5.2µM*	-8
Cc1ccc(SC(C)C(=O)NCCC2=CCCCC2)cc1 (stereo not given)	12µM*	-4%	2	-29%	0%	-1
O=C(O)c1cc(NS(=O)(=O)c2cccc3nsnc23)cc(C(=O)O)c1	7.4µM*	6%	-2	1%	-4%[0.00184 µM]	-1
Cc1cc(C(=O)Nc2c(F)cc(F)cc2Br)n(-c2ccccc2)n1	6%	-2%	-4	-2%	1%[0.00184 µM]	-3
C[n+]1ccccc1/C=C/c1cc(Br)ccc1O	?	-3%	3	2%	0.74µM*	-2
CC1C(c2ccccc2)C(C#N)(C#N)C2(C#N)C(=O)NC1(N)C2C (stereo not given)	-12%	?	30	10%	.	-2
O=C(NCc1ccccc1)C1CCC(CNc2c(N3CCCCC3)c(=O)c2=O)CC1 (stereo not given)	12µM*	-12%	-18	-9%	2%	-4
O=C(CCN1C(=O)C2C3C=CC(C3)C2C1=O)Nc1ccc2ncccc2c1 (stereo not given)	59%	-5%	64*	5%	37%	45*
O=C1[C@@H]2Cc3c([nH]c4ccccc34)C(c3ccccc3)N2C(=O)CN1CCO (stereo not given in full)	-2%	3%	-5	1%	5%	-3
CCN(CC)CCOC(=O)c1ccc(NC(=O)c2ccc(Cl)c(S(=O)(=O)N3CCCCCC3)c2)cc1	4.1µM*	.	-7	0%	?	-1
CC1CN/C(=C\C(=O)c2ccc(Cl)cc2)C(=O)N1 (stereo not given)	i	-10%	50	-10%	i	25*
O=C(O)C1C2CCC(O2)C1C(=O)Nc1ccccc1Br (stereo not given)	-28%	12%	-3	10%	-4%	-1
N/C(=N\OC(=O)c1cc(Cl)ccc1Cl)c1ccncc1	?	2%	74*	-1%	?	27*
O=C1CSCN1c1ccc(Cl)cc1	27%	0%	-1	0%	1%	7
Cc1cccc(NC(=O)C2CCCN2S(=O)(=O)c2cccc3cccnc23)c1 (stereo not given)	?	-17%	3	0%	.	6
NC(=O)c1ccc(Sc2nnc(-c3cccs3)n2CC2CCCO2)c([N+](=O)[O-])c1 (stereo not given)	-23%	3%	-13	2%	-20%	-1

Screening data deposited in PubChem BioAssay by National Center for Advancing Translational Sciences (NCATS).
